The campaign covered roughly 5,500 compounds. About 2,000 (36%) were called active. Inconclusive results (about 18%) are left out. Rule as the data show it: active = normalized growth mostly below about 0.91 (no sharp cut-off); inconclusive = no clear call, values can overlap the other calls; inactive = mostly above about 0.92. The list shows a part of the results.
Assay: chemical genetic growth profiling, strain panel (AID 1159580);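 also: tested at 20 µM; growth read once vehicle control cultures reached saturation at 30 °C; 1 = growth at the plate median or of vehicle wells; lower values mean less growth of the strain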
Details: growth OD

Measured: normalized growth

COc1cc([C@@H]2c3cc4c(cc3C(O[C@@H]3O[C@@H]5CO[C@@H](c6cccs6)OC5[C@H](O)[C@H]3O)C3COC(=O)[C@@H]32)OCO4)cc(OC)c1O (stereo not given in full)
inactive: S. cerevisiae deletion strains, locus YJR066W, strain TOR1, hits give low values 0.99 | S. cerevisiae deletion strains, locus YKL009W, strain mrt4, hits give low values 1.03 | S. cerevisiae deletion strains, locus YKL068W, hits give low values 1.01 | S. cerevisiae deletion strains, locus YKL085W, strain MDH1 (second series), hits give low values 1 | S. cerevisiae deletion strains, locus YKL085W, strain MDH1, hits give low values 1 | S. cerevisiae deletion strains, locus YKL160W, strain elf1, hits give low values 1.05 | S. cerevisiae deletion strains, locus YKL190W, strain CNB1, hits give low values 0.997 | S. cerevisiae deletion strains, locus YKR001C, strain vps1, hits give low values 1.02 | S. cerevisiae deletion strains, locus YKR026C, strain gcn3, hits give low values 0.986 | S. cerevisiae deletion strains, locus YKR091W, strain srl3, hits give low values 0.998 | S. cerevisiae deletion strains, locus YLL001W, strain dnm1, hits give low values 1.05 | S. cerevisiae deletion strains, locus YLL026W, hits give low values 0.984 | S. cerevisiae deletion strains, locus YLL041C, strain sdh2, hits give low values 0.967 | S. cerevisiae deletion strains, locus YLR027C, strain aat2, hits give low values 0.985 | S. cerevisiae deletion strains, locus YLR039C, strain RIC1, hits give low values 1.01 | S. cerevisiae deletion strains, locus YLR058C, strain SHM2, hits give low values 1 | S. cerevisiae deletion strains, locus YLR102C, strain apc9, hits give low values 1.02 | S. cerevisiae deletion strains, locus YLR113W, strain HOG1, hits give low values 1.01 | S. cerevisiae deletion strains, locus YLR221C, strain rsa3, hits give low values 1.03 | S. cerevisiae deletion strains, locus YLR258W, strain gsy2, hits give low values 1 | S. cerevisiae deletion strains, locus YLR262C, strain YPT6 (second series), hits give low values 1 | S. cerevisiae deletion strains, locus YLR262C, strain YPT6, hits give low values 0.964 | S. cerevisiae deletion strains, locus YLR268W, strain sec22, hits give low values 1.02 | S. cerevisiae deletion strains, locus YLR320W, strain mms22, hits give low values 1.01 | S. cerevisiae deletion strains, locus YLR330W, strain CHS5, hits give low values 0.999 | S. cerevisiae deletion strains, locus YLR342W, strain FKS1 (second series), hits give low values 1.01 | S. cerevisiae deletion strains, locus YLR342W, strain FKS1, hits give low values 0.99 | S. cerevisiae deletion strains, locus YLR357W, strain rsc2, hits give low values 0.98 | S. cerevisiae deletion strains, locus YLR370C, strain arc18, hits give low values 0.986 | S. cerevisiae deletion strains, locus YLR371W, strain rom2, hits give low values 1.01 | S. cerevisiae deletion strains, locus YLR384C, strain iki3, hits give low values 0.97 | S. cerevisiae deletion strains, locus YLR418C, strain cdc73, hits give low values 1.02 | S. cerevisiae deletion strains, locus YML016C, strain PPZ1, hits give low values 1 | S. cerevisiae deletion strains, locus YML032C, strain rad52, hits give low values 0.917 | S. cerevisiae deletion strains, locus YML120C, strain ndi1, hits give low values 1.02 | S. cerevisiae deletion strains, locus YML124C, strain tub3, hits give low values 1.01 | S. cerevisiae deletion strains, locus YMR058W, strain fet3, hits give low values 0.993 | S. cerevisiae deletion strains, locus YMR078C, strain ctf18, hits give low values 1.01 | S. cerevisiae deletion strains, locus YMR125W, strain sto1, hits give low values 1.01 | S. cerevisiae deletion strains, locus YMR129W, hits give low values 0.983 | S. cerevisiae deletion strains, locus YMR205C, strain PFK2, hits give low values 1.02 | S. cerevisiae deletion strains, locus YMR223W, strain ubp8, hits give low values 1.02 | S. cerevisiae deletion strains, locus YMR231W, strain pep5, hits give low values 0.978 | S. cerevisiae deletion strains, locus YMR263W, strain SAP30, hits give low values 1 | S. cerevisiae deletion strains, locus YMR307W, strain GAS1, hits give low values 0.933 | S. cerevisiae deletion strains, locus YNL067W, strain RPL9B, hits give low values 0.998 | S. cerevisiae deletion strains, locus YNL071W, strain lat1, hits give low values 0.976 | S. cerevisiae deletion strains, locus YNL128W, strain TEP1, hits give low values 1.02 | S. cerevisiae deletion strains, locus YNL183C, strain NPR1, hits give low values 0.987 | S. cerevisiae deletion strains, locus YNL209W, strain ssb2, hits give low values 0.985 | S. cerevisiae deletion strains, locus YNL233W, strain BNI4, hits give low values 1 | S. cerevisiae deletion strains, locus YNL248C, strain rpa49, hits give low values 0.999 | S. cerevisiae deletion strains, locus YNL250W, strain rad50, hits give low values 0.977 | S. cerevisiae deletion strains, locus YNL271C, strain bni1, hits give low values 1.02 | S. cerevisiae deletion strains, locus YNL298W, strain CLA4, hits give low values 1.04 | S. cerevisiae deletion strains, locus YNL307C, strain MCK1, hits give low values 1.03 | S. cerevisiae deletion strains, locus YNL322C, strain KRE1 (second series), hits give low values 0.994 | S. cerevisiae deletion strains, locus YNR049C, strain mso1, hits give low values 0.978 | S. cerevisiae deletion strains, locus YNR052C, strain pop2, hits give low values 1.03 | S. cerevisiae deletion strains, locus YOL006C, strain TOP1, hits give low values 0.89 | S. cerevisiae deletion strains, locus YOL012C, strain htz1 0.835 | S. cerevisiae deletion strains, locus YOL147C, strain pex11, hits give low values 1.01 | S. cerevisiae deletion strains, locus YOR001W, strain rrp6, hits give low values 0.933 | S. cerevisiae deletion strains, locus YOR061W, strain CKA2, hits give low values 1 | S. cerevisiae deletion strains, locus YOR069W, strain VPS5, hits give low values 1 | S. cerevisiae deletion strains, locus YOR070C, strain gyp1, hits give low values 0.991 | S. cerevisiae deletion strains, locus YOR080W, strain dia2, hits give low values 0.971 | S. cerevisiae deletion strains, locus YOR083W, strain WHI5, hits give low values 1.05 | S. cerevisiae deletion strains, locus YOR106W, strain vam3, hits give low values 1.02 | S. cerevisiae deletion strains, locus YOR136W, strain idh2, hits give low values 1.02 | S. cerevisiae deletion strains, locus YOR144C, strain elg1, hits give low values 1.01 | S. cerevisiae deletion strains, locus YOR184W, strain ser1, hits give low values 1.01 | S. cerevisiae deletion strains, locus YOR231W, strain MKK1, hits give low values 1 | S. cerevisiae deletion strains, locus YOR265W, strain rbl2, hits give low values 0.985 | S. cerevisiae deletion strains, locus YOR270C, strain vph1, hits give low values 0.891 | S. cerevisiae deletion strains, locus YOR290C, strain snf2, hits give low values 0.982 | S. cerevisiae deletion strains, locus YOR316C, strain cot1, hits give low values 1.03 | S. cerevisiae deletion strains, locus YPL051W, strain arl3, hits give low values 1.03 | S. cerevisiae deletion strains, locus YPL055C, strain LGE1, hits give low values 0.996 | S. cerevisiae deletion strains, locus YPL078C, strain atp4, hits give low values 1.03 | S. cerevisiae deletion strains, locus YPL106C, strain sse1, hits give low values 1.01 | S. cerevisiae deletion strains, locus YPL240C, strain hsp82, hits give low values 0.99 | S. cerevisiae deletion strains, locus YPL241C, strain CIN2, hits give low values 1 | S. cerevisiae deletion strains, locus YPL256C, strain CLN2, hits give low values 1.03 | S. cerevisiae deletion strains, locus YPR119W, strain clb2, hits give low values 1.01 | S. cerevisiae deletion strains, locus YPR141C, strain kar3, hits give low values 1.01 | S. cerevisiae deletion strains, locus YPR163C, strain tif3, hits give low values 1.03 | S. cerevisiae deletion strains, locus YPR167C, strain met16, hits give low values 1.02 | S. cerevisiae deletion strains, strain wtn01, hits give low values 1.03 | S. cerevisiae strains, strain wild type, hits give low values 1.01
